# SARS PLP yeast: inhibitors of SARS-CoV papain-like protease in yeast; S. cerevisiae expressing SARS-CoV PLpro, growth rescue; Potency, µM (series often up to 32.9 µM), for inactives: at the highest dose activity, positive = growth rescue, actives largely listed as activators; 330,000 compounds, 0.19% hits; AID 485353; calls by dose curve; also: potency is read from the fitted curve at half-maximal effect; 0% is about no effect; nearly all actives have a fitted effect of over 55% in size
# Sm TGR block: blocks Schistosoma mansoni thioredoxin glutathione reductase; Q962Y6; Potency, µM (titrated, usually from 114 µM), without a hit: at the highest dose activity change, negative = inhibition, most hits filed as inhibitors; AID 485364; purified TGR, DTNB reduction, TNB absorbance 405 nm; 360,000 compounds, 3% hits; also: potency is read from the fitted curve at half-maximal effect; % is scaled to controls: 0 for no effect and ±100 for the full control effect; nearly all actives have a fitted effect of over 60% in size
#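 First, TGR (20 nM dispensed) and NADPH were mixed with compound. Second, a 15 min room-temperature incubation followed. Third, further NADPH and then DTNB were added to start the reaction. Finally, TNB absorbance was monitored kinetically.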
# HCMV inh: blocks human cytomegalovirus replication; activity change, negative = inhibition, % at 57.5 µM; 410,000 compounds, 4.5% hits; AID 1259415; HFF cells, HCMV-luciferase reporter, 72 h; stronger effect = lower value; in the data active = activity change below about -60%; inconclusive = no clear call, values can overlap the other calls; inactive = above about -39%; also: % is scaled to controls: 0 for no effect and ±100 for the full control effect
#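 Luciferase read-out from HCMV-luciferase-infected HFFs (MOI 1 PFU/cell) 72 h post infection at 37C; compounds added after 16 h cell attachment; activity normalized between buffer-only basal and Salinomycin (10uM) inhibitor controls.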
# Pf growth 96h: P. falciparum growth inhibition at 96 hours; P. falciparum luciferase reporter growth, 96 h; Potency, µM (titrated, usually from 28.7 µM), without a hit: top-dose activity change, negative = inhibition, actives largely listed as inhibitors; 320,000 compounds, 6.9% hits; also: potency is read from the fitted curve at half-maximal effect; % is scaled to controls: 0 for no effect and ±100 for the full control effect
#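 Compounds incubated with erythrocytes infected by luciferase-expressing P. falciparum (2% hematocrit, 0.05% parasitemia final) for 96 hours, 37 C in 5% CO2. Growth inhibition scored as decreased luciferase luminescence.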
# HCV inh: inhibitors of hepatitis C virus infection | Huh7.5.1 HCVcc-Cre infection, luciferase reporter, 44 h | Potency, µM (highest dose often 41.8 µM), for the others: at the top dose activity change, negative = inhibition, usual class: inhibitors | 340,000 compounds, 3.4% hits; also: potency is read from the fitted curve at half-maximal effect; % is scaled to controls: 0 for no effect and ±100 for the full control effect
#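 A cell-based infection assay in which seeded cells (1,000 per well) receive test compound after 4 h, are inoculated with HCVcc-Cre at approximately 0.5 moi, and are incubated 44 h before luminescence detection.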
# Pf growth 48h: P. falciparum growth inhibition at 48 hours (one generation) | P. falciparum luciferase growth in erythrocytes, 48 h | Potency, µM (highest dose often 28.7 µM), for the others: at the highest dose activity change, negative = inhibition, hits mostly inhibitors | 310,000 compounds, 5.9% hits | AID 504832; also: potency is read from the fitted curve at half-maximal effect; % is scaled to controls: 0 for no effect and ±100 for the full control effect
#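 Parasite viability was followed by luminescence of a genomically integrated firefly luciferase. Cultures held 0.1% parasitemia at 2% hematocrit (final), incubated under 5% CO2 at 37 C.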
# * hit, by the source's call; ? = inconclusive; nt = no result given; ! = not confirmed by another sample; [ ] = another dose, or the depositor's remark. An excerpt weighted towards active compounds, which were near 15% of everything screened. Unless noted, calls follow the shape of the dose curve; as a rule, active = well fitted curve in the direction sought with a large enough effect; inconclusive = small, poorly fitted or top-dose-only effect, or another doubt; inactive = no such curve, though single readings can be large; an effect the other way counts as inactive or inconclusive.
SMILES,SARS PLP yeast,Sm TGR block,HCMV inh,Pf growth 96h,HCV inh,Pf growth 48h
Cc1ccc(N(CC(=O)NCCc2ccccc2)C(=O)CCC(=O)Nc2cc(C)ccn2)cc1,-4%,4%,2,7%,7%,-4%
COc1ccc2nc(NC(=O)CCn3cccc3)sc2c1,10%,-2%,49,20%,6%,55%
Cc1ccsc1/C=C1\CCc2ccccc2C1=O,-28%,14%,69,10µM*,-9%,nt
O=C(c1oc2ccccc2c1CSCc1ccccc1)N1CCN(c2ncccn2)CC1,-6%,?,?,17%,11µM*,?
Nc1nsc2ccccc12,-32%,-1%,-72*,-4%,11µM*,?
CSc1ccccc1NC(=O)CSc1nnnn1-c1ccccc1SC,3%,4%,1,nt,?,-4%
CCc1ccccc1NC(=S)N(Cc1ccc(OC)cc1)CC1CCC(C(=O)O)CC1 (stereo unspecified),-3%,-5%,-4,0%,20%,-23%
COc1ccc(-c2cc(C(=O)N3CCCCCC3)no2)cc1OC,-2%,-9%,39,134%,6%,70%
CCc1ccc(NC(=O)CCS(=O)(=O)c2ccc3c(c2)oc(=O)n3C)cc1,nt,-3%,-6,nt,nt,nt
CCN(CC)C(=O)C1CCN(S(=O)(=O)c2ccc3oc4ccccc4c3c2)CC1,-3%,-15%,-70*,?,?,9%
CCC1=Nc2cc(C(=O)N3CCC4(CC3)OCCO4)ccc2Sc2ccc(C)cc21,-2%,7%,-33,-26%,-1%,10µM*
COc1ccccc1CNS(=O)(=O)c1c(C)nc2sc(C)cn2c1=O,nt,-2%,20,nt,nt,nt
CN(C(=O)CCS(=O)(=O)c1ccc2c(c1)oc(=O)n2C)C1CCCCC1,0%,-32%,-13,4.7µM*,15%,22%
O=C(CSc1cn(CCNC(=O)c2ccccc2F)c2ccccc12)Nc1ccc(F)cc1,nt,-4%,-8,nt,nt,nt
COC(=O)c1c(NC(=O)Cc2coc3cc(C)ccc23)sc2c1CCCC2,nt,0%,10,nt,nt,nt
C=CCNc1cccc2c1S(=O)(=O)N[C@@H](Cc1ccccc1)CO2,nt,nt,-22,nt,nt,nt
CCc1ccc(N2CC(c3nnc(NC(=O)c4ccco4)s3)CC2=O)cc1 (stereo unspecified),nt,-7%,3,nt,nt,nt
COc1ccc2c(-c3ccccc3)cc(N3CCOCC3)nc2c1,-2%,-7%,-26,nt,13µM*,?
Cc1cccc(Nc2nc(-c3ccc(F)cc3)cs2)n1,2%,6%,255,12µM*,?,153%
COc1cccc(-n2c(SCC(=O)Nc3sc4c(c3C(N)=O)CCC4)nc3ccccc3c2=O)c1,2%,-16%,-4,-1%,?,4.1µM*
Cc1ccc(N/C(N)=N/c2nc(CSc3ccccn3)cc(=O)[nH]2)c(C)c1,2%,0%,-69*,?,?,-24%
CC(O)CNc1nc2ccccc2n1-c1ncnc2sc3c(c12)CCC3 (stereo unspecified),-6%,-1%[11.4 µM],-27,4.1µM*,?,nt
Cc1ccc(S(=O)(=O)N2CCOCC2)cc1C(=O)Nc1nc(-c2ccccn2)cs1,2%,nt,-87*,nt,?,nt
CCOC(=O)COc1nc(-c2ccco2)cc(-c2ccco2)c1C#N,1%,32µM*,-18,0%,-74%,-13%
CCCCNC(=O)CCn1c(=O)c2cccn2c2cccnc21,nt,8%,1,nt,nt,nt
SMILES,SARS PLP yeast,Sm TGR block,HCMV inh,Pf growth 96h,HCV inh,Pf growth 48h
Cc1ccc(S(=O)(=O)N2CC3=C(C2)C2CC2(C)C3)cc1 (stereo unspecified),nt,nt,-34,nt,nt,nt
COCCCNC(=O)c1ccc(Cn2c(=O)c3ccccc3n(Cc3ccccc3C)c2=O)cc1,-6%,-3%,-96*!,6%,?,nt
CCOc1ccccc1NC(=O)c1nnn(CC(=O)Nc2ccccc2CC)c1N,nt,-8%,-15,nt,nt,nt
CC(=O)N1CCc2cc(S(=O)(=O)NCCC(=O)NCCc3ccc(C)cc3)ccc21,2%,7%,-15,9%,10µM*,?
CN1CCN(S(=O)(=O)c2cccc(C(=O)Nc3nc(-c4ccccc4)cs3)c2)CC1,8%,1%,248,-71%,?,nt
Cc1ccc(/C=N/Nc2nncc(-c3ccccc3)n2)o1,-3%,-2%,-2,?,?,4%
CCN(CC)S(=O)(=O)c1ccc(C)c(NC(=O)/C=C/c2cccs2)c1,16%,-1%,-33,-19%,10µM*,-17%
Cc1cc(OC(C)C(=O)N(Cc2ccco2)Cc2ccco2)cc(C)c1Cl (stereo unspecified),nt,0%,36,nt,nt,nt
COc1cc(C(=O)NC(=S)Nc2ccc(N3CCCC3)cc2)cc(OC)c1OC,5%,-19%,-6,?,?,9.3µM*
CC(=O)Nc1ccc(NC(=O)CSc2ccc(-c3cccnc3)nn2)cc1,0%,0%,13,?,-2%,?
Cc1c(NS(=O)(=O)c2cc(C(=O)NCc3cccnc3)cc(Cl)c2Cl)c(=O)n(-c2ccccc2)n1C,-4%,-9%,-3,?,-8%,12µM*
CC(C)(C)C(=O)O/N=C(\N)Cc1ccc(-c2csnn2)cc1,1%,-5%,23,0%,17%,?
CCC1CN(C(=O)Nc2cccc3c2CCCC3)c2cc(C)ccc2O1 (stereo unspecified),nt,9%,?,nt,nt,nt
Cc1cc(-n2c(C)cc(C(=O)CN3C(=O)NC4(CCCC4)C3=O)c2C)no1,-5%,-6%,61,7%,2%,?
CCNC(=O)CP(=O)(c1ccccc1)c1ccccc1,-2%,-1%,-23,8.3µM*,-5%,-2%
